# Measured values reported in PubChem BioAssay AID1053119 (Broad Institute, 2014).
# Measured potencies and affinities stand elsewhere. Records with an inconclusive call do not appear. The source made the active and inactive calls.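 The calls were made as follows: active = signal loss from cell killing with fitted potency at or below twice the top valid dose; inconclusive = flat drop of 30 to 70%, or unreliable curve fit; inactive = opposite direction, flat within 30%, or weaker potency.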
# Experiment: A549 cell cytotoxicity, dose response, cytotoxicity control, cherry-picks, 26 µM top dose (AID 1053119)
# Details: A549 viability, CellTiter-Glo ATP luminescence, 72 h; series mostly up to 26 µM
row,SMILES,outcome
1,CCOC(=O)C1=C(C)Nc2nc3ccccc3n2C1c1ccncc1 (stereo not drawn),inactive
2,CCCc1cc(C(=O)OC)c(NC(=O)CCC(=O)O)s1,inactive
3,N#Cc1ccc(-c2ccc3c(c2)[C@@H]2[C@@H](CCN2S(=O)(=O)c2ccccc2F)[C@H](CO)N3)cc1,inactive
4,COC(=O)C[C@H]1CC[C@@H]2[C@H](COc3ccc(NC(=O)Cc4cccs4)cc3C(=O)N2C)O1,inactive
5,CC(C)(C)[S@@](=O)N1Cc2cc(C(=O)NCc3ccccc3F)nc(-c3cccc(-c4cncnc4)c3)c2[C@H]1CCO,inactive
6,CN(C)C(=O)c1ccc(-c2ccc3c(c2)[C@@H]2[C@@H](CCN2C(=O)c2ccc(F)cc2)[C@@H](CO)N3C)cc1,inactive
7,C[C@H](O)C#Cc1ccc2c(c1)O[C@@H](CN(C)C)[C@H](C)CN([C@H](C)CO)S2(=O)=O,inactive
8,COc1ccc(CN(C2CCCC2)S(=O)(=O)c2ccc(-n3cnnn3)cc2)cc1OC,inactive
9,O=C(CCNS(=O)(=O)c1cccc2nonc12)NC1CCCc2ccccc21 (stereo not drawn),inactive
10,CC(C)CNC(=O)c1coc(=O)c(Br)c1,inactive
11,NC(=O)C1=C[C@H](c2coc3ccccc3c2=O)C[C@H](OCCCCO)O1,inactive
12,C=CCC[C@H](Cc1ccc(F)cc1)C(=O)OC[C@H](Cc1c[nH]c2ccccc12)NC(=O)[C@@H](CC=C)CC(=O)N[C@@H](CO)Cc1ccccc1,inactive
13,C[C@@H]1CN([C@@H](C)CO)C(=O)c2cc(-c3ccncc3)cnc2O[C@@H]1CN(C)C(=O)Cc1cccnc1,inactive
14,CC1CN(C(=O)c2cc3c(=O)n4ccccc4nc3n2C)CC(C)O1 (stereo not drawn),inactive
15,COCC(=O)Nc1ccc2c(c1)C(=O)N(C)[C@@H]1CC[C@H](CC(=O)NCc3ccccc3Cl)O[C@@H]1CO2,inactive
16,C[C@@H]1CN([C@H](C)CO)C(=O)c2cc(-c3ccccc3)cnc2O[C@H]1CN(C)Cc1ccccc1,inactive
17,CCN1CCN(C(c2ccccc2)c2nnnn2Cc2ccccc2)CC1 (stereo not drawn),inactive
18,CCCCNC(=O)Nc1nc2ccc(CC)cc2s1,inactive
19,CO[C@H]1CN(C)C(=O)c2cc(NC(=O)Nc3ccc(Cl)c(Cl)c3)ccc2OC[C@H](C)NC[C@H]1C,inactive
20,Cc1oc2ccc(O)cc2c1C(=O)c1ccc(Br)cc1,inactive
21,O=C(CSc1nc2ncc(Cl)cc2[nH]1)c1c[nH]c2ccccc12,inactive
22,COC(=O)c1c(NC(=O)CN2CCN(c3ccccc3Cl)CC2)sc(C)c1C,inactive
23,CN(C)C(=O)c1ccc(-c2ccc3c(c2)[C@@H]2[C@@H](CCN2C(=O)c2ccc(F)cc2)[C@H](CO)N3C)cc1,inactive
